# According to PubChem BioAssay (NCATS):
# Results filed as inconclusive are left out. A call without a number means that no potency is given here. A structure can be active in one record and inactive in another. Calls of active or inactive are those of the source. Unless noted, calls follow the shape of the dose curve; as a rule, active = well fitted curve in the direction sought with a large enough effect; inconclusive = small, poorly fitted or top-dose-only effect, or another doubt; inactive = no such curve, though single readings can be large; an effect the other way counts as inactive or inconclusive.
# Tests used:
# [1] = NCATS anti-infectives library activity on HEK293 viability as a counter-qHTS vs the C. elegans viability qHTS (AID 1745854)
# Summary of the method: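 CellTiter-Glo luminescence, read on a CCD imager, scored viability of HEK293 cells after 24 hr compound exposure at 37C. Library tested in several concentrations, 1:5 steps, up to 41.7 uM; digitonin served as control.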
# [2] = molecular target: Glutathione peroxidase 1 (Homo sapiens) (UniProt P07203); assay: Primary qHTS Assay for Inhibitors of Recombinant Selenoprotein Glutathione Peroxidase 1 (GPX1) (AID 1845191); also: nearly all actives have a fitted effect of over 65% in size; also: potency is read from the fitted curve at half-maximal effect
# Glutathione peroxidase 1 (Homo sapiens), sequence (P07203 whole entry, looked up): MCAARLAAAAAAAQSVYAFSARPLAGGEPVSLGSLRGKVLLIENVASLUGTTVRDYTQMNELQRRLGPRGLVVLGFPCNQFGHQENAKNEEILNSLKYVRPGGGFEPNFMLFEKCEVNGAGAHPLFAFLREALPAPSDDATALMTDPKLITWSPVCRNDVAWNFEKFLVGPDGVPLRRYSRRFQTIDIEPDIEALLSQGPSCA
# Summary of the method: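 GR-coupled readout: NADPH consumption tracked by fluorescence, ex 340/em 450 nm, at t=0 and after 15 min at RT. Final mix 10 nM GPX1, 1 mM GSH, 0.5 mM CHP, 0.5 mM NADPH, 100 nM GR, 0.01% BSA, following 30 min enzyme–compound preincubation.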
# [3] = molecular target: Phospholipid hydroperoxide glutathione peroxidase GPX4 (Homo sapiens) (UniProt P36969); assay: Primary qHTS Assay for Inhibitors of Recombinant Selenoprotein Glutathione Peroxidase 4 (GPX4) (AID 1845192); also: nearly all actives have a fitted effect of over 65% in size; also: potency is read from the fitted curve at half-maximal effect
# Phospholipid hydroperoxide glutathione peroxidase GPX4 (Homo sapiens), sequence (P36969 whole entry, looked up): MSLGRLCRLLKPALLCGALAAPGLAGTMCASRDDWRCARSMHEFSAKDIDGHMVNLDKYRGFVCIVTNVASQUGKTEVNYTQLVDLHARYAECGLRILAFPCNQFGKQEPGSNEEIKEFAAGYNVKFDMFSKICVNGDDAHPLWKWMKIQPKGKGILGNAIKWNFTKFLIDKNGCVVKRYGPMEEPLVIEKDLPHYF
# Summary of the method: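 Steps: GPX4 plus compound, 30 min RT; add GR/GSH/NADPH master mix; start with cumene hydroperoxide; read 340/450 nm fluorescence at 0 and 15 min. Finals were 200 nM GPX4, 1 mM GSH, 0.5 mM CHP, 0.5 mM NADPH, 100 nM GR.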
# [4] = NCATS anti-infectives library activity on the primary C. elegans qHTS viability assay (AID 1745855; calls by dose curve)
# Summary of the method: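 Titration-based screen in worms: eggs hatched overnight in M9, L1 larvae fed TOP10 capsules in S medium with compound, incubated 21 °C for 7 days; fluorescent objects gated by size and intensity at days 0, 3 and 7.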
# [5] = molecular target: Luciferin 4-monooxygenase (Photinus pyralis) (UniProt P08659); assay: Primary firefly luciferase (FLuc) qHTS assay for identification of artifact compounds. (AID 1845220); also: nearly all actives have a fitted effect of over 60% in size
# Summary of the method: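 Titrated compounds were incubated 15 min at RT, protected from light, with luciferin and ATP at 10 uM; reaction started with 10 nM FLuc, luminescence imaged at 5 min, and concentration-response fitted by Hill equation.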
# [6] = Primary fluorescence-based thiol-reactive (MSTI) qHTS assay for identification of artifact compounds. (AID 1845221);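 also: thiol-reactive compounds lower the probe fluorescence signal; nearly all actives have a fitted effect of over 65% in size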
# Summary of the method: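 Probe: MSTI 4 uM, PBS pH 7.4, 2% DMSO. Incubation 1 h, RT, light-protected. Readout fluorescence 525/598 nm.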
# [7] = Primary redox qHTS assay for identification of artifact compounds. (AID 1845223)
# Summary of the method: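 Redox-cycling detection via DTT (250 uM final) oxidation coupled to Amplex Red (25 uM)/HRP (250 mU/mL) in HBSS. 15 min preincubation plus 30 min after DTT, room temperature. Ex/Em 525/598 nm; 4-parameter Hill fit against DMSO and 10 uM DA3003.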
# [8] = Viability counterscreen for antagonist of constitutive androstane receptor (CAR) against the NCATS DSHEA and TCM libraries (AID 1794837);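 also: compound exposure lasted 24 h before viability reading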
# Summary of the method: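 Cell viability, CellTiter-Fluor, Ex/Em 405/540 nm, 1 h at 37C. HepG2-CYP2B6-hCAR, 2,500 cells/well; cpds + CITCO 48 uM final (antagonist mode), 24 h, 37C/5% CO2.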
# [9] = Viability counterscreen for agonist of constitutive androstane receptor (CAR) against the NCATS DSHEA and TCM libraries (AID 1794838);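 also: HepG2 cells with CYP2B6 reporter and hCAR plus 0.75 µM PK11195 antagonist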
# Summary of the method: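 Viability by CellTiter-Fluor fluorescence, 405/540 nm, after 1 h at 37C. HepG2-CYP2B6-hCAR cells were exposed 24 h to test substances in presence of 0.75 uM PK11195 (final).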
# [10] = HepG2 viability counterscreen (readout 2: ATP content) against the NCATS DSHEA and TCM libraries (AID 1794840)
# Summary of the method: (§1)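 1,000 HepG2 cells/well, 4 h attach; compounds ~24 h, 37C/5% CO2. Readout 1: GF-AFC 25 uM final, 30 min, fluorescence 380/510 nm. Readout 2: CellTiter-Glo, 30 min RT, luminescence.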
# [11] = HepG2 viability counterscreen (readout 1: protease activity) against the NCATS DSHEA and TCM libraries (AID 1794841);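 also: cells exposed to compounds for about 24 h before the protease read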
# Summary of the method: as §1
# [12] = molecular target: Metallo-beta-lactamase type 2 (Klebsiella pneumoniae) (UniProt C7C422); assay: qHTS to identify inhibitors of the New Delhi Metallo-beta-lactamase (NDM): assay validation screen against the NCATS LOPAC Collection (AID 1794843); also: potency is read from the fitted curve at half-maximal effect
# Metallo-beta-lactamase type 2 (Klebsiella pneumoniae), sequence (C7C422 whole entry, looked up): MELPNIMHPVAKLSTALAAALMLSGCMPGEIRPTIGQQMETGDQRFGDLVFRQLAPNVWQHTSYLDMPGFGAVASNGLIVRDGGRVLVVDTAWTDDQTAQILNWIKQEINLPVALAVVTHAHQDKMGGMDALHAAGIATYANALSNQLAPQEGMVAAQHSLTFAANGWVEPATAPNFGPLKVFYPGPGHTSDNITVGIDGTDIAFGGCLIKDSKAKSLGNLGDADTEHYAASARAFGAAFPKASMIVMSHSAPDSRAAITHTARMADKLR
# Summary of the method: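 Absorbance at 485 nm from nitrocefin turnover (50 uM solution added), read at plateau, gives the read-out. Compounds in DMSO were incubated first with 2 nM final NDM-1 in pH 7.0 HEPES buffer containing 1 uM ZnSO4 and 0.01% Tween20.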
# [13] = molecular target: Rap guanine nucleotide exchange factor 4 (Homo sapiens) (UniProt Q8WZA2); assay: Confirmatory qHTS for agonist of cAMP-regulated guanine nucleotide exchange factor 4 (EPAC2) (AID 1645884);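 also: nucleotide exchange releases bodipy-GDP from Rap1 and this lowers its fluorescence; nearly all actives have a fitted effect of over 65% in size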
# Rap guanine nucleotide exchange factor 4 (Homo sapiens), sequence (Q8WZA2 whole entry, looked up): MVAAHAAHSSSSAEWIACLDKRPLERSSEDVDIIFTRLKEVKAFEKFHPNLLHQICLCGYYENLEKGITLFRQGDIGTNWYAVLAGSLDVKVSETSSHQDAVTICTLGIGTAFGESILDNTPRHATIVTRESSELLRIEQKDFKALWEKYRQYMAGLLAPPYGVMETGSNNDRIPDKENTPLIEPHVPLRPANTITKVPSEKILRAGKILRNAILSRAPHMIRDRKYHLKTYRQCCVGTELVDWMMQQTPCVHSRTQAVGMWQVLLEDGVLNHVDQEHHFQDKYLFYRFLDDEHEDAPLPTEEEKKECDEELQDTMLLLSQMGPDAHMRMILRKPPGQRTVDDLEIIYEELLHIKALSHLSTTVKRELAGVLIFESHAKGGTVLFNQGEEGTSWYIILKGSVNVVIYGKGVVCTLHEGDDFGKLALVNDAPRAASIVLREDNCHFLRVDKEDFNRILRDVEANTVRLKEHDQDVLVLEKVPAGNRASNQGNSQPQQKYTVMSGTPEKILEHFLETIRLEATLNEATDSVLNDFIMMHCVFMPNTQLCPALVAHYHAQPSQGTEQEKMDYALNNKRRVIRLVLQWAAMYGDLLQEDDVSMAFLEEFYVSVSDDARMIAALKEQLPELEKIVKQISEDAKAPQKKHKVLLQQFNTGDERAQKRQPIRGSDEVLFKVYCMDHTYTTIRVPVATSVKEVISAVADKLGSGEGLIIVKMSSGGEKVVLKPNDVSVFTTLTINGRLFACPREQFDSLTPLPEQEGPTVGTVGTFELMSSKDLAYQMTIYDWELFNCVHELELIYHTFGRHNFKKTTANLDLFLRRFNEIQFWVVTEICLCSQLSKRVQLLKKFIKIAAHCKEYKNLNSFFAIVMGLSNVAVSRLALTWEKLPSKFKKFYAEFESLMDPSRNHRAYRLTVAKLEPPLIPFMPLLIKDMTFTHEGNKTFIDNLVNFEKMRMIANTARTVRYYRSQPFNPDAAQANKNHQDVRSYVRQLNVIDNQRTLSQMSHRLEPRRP
# [14] = molecular target: Rap guanine nucleotide exchange factor 4 (Homo sapiens) (UniProt Q8WZA2); assay: Confirmatory qHTS for antagonist of cAMP-regulated guanine nucleotide exchange factor 4 (EPAC2) (AID 1645885); also: nearly all actives have a fitted effect of over 25% in size
# [15] = molecular target: Catechol O-methyltransferase (Homo sapiens) (UniProt P21964); assay: Confirmatory Screen for Target Class Profiling of Small Molecule Inhibitors of Methyltransferases (AID 1745852; calls by dose curve; also: potency is read from the fitted curve at half-maximal effect); details: MTase-Glo luminescence, SAH detection, recombinant enzyme; measured here: COMT max response; stronger effect = lower value
# Catechol O-methyltransferase (Homo sapiens), sequence (P21964 whole entry, looked up): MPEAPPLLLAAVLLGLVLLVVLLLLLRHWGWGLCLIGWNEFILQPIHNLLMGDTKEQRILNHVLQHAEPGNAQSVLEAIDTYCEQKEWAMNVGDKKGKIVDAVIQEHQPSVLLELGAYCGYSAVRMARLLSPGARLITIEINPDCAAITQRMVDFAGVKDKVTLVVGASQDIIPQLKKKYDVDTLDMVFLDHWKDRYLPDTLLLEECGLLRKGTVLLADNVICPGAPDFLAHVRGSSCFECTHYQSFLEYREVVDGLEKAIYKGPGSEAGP
# [16] = molecular target: Guanidinoacetate N-methyltransferase (Homo sapiens) (UniProt Q14353); assay: as above; details: MTase-Glo luminescence, SAH detection, recombinant enzyme; activity change, negative = inhibition: at 57.3 µM (top of the series) unless noted
# [17] = molecular target: Nicotinamide N-methyltransferase (Homo sapiens) (UniProt P40261); assay: as above; details: MTase-Glo luminescence, SAH detection, recombinant enzyme; measured here: NNMT max response; stronger effect = lower value
# Nicotinamide N-methyltransferase (Homo sapiens), sequence (P40261 whole entry, looked up): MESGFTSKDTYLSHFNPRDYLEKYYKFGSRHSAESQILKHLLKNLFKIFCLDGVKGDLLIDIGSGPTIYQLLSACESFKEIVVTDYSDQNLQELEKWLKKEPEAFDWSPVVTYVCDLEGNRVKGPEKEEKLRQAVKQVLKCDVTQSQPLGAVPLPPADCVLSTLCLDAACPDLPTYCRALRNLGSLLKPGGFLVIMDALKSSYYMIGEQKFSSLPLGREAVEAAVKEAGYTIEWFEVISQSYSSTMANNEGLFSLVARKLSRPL
# [18] = molecular target: Phenylethanolamine N-methyltransferase (Homo sapiens) (UniProt P11086); assay: as above; details: MTase-Glo luminescence, SAH detection, recombinant enzyme; measured here: PNMT max response; stronger effect = lower value
# Phenylethanolamine N-methyltransferase (Homo sapiens), sequence (P11086 whole entry, looked up): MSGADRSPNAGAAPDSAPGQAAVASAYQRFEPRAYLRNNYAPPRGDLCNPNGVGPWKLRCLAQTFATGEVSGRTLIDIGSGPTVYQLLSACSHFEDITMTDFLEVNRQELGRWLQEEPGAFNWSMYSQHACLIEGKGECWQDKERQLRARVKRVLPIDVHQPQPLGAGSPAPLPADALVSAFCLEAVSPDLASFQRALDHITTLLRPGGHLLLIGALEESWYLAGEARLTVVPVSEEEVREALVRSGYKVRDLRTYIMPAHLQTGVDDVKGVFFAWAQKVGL
# [19] = tested on: Nanoluciferase (engineered Oplophorus gracilirostris luciferase); assay: Primary Nanoluciferase (NLuc) qHTS assay for identification of artifact compounds. (AID 1845222);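 also: NLuc secreted into diluted conditioned medium of S16 cells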
# Summary of the method: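 qHTS format, against NLuc in S16 cell-conditioned medium. Nano-Glo substrate 1:100 was added after 15 min at room temperature. Luminescence was taken after a further 5 min.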
smiles,measurement,setting,value
O=C(O)CCC1CCC(c2cc(F)ccc2F)(S(=O)(=O)c2ccc(Cl)cc2)CC1 (centres undefined),outcome,[1],inactive
same,Potency,[2],inactive
same,Potency,[3],inactive
COc1cccc2c1CCCC2CCCN1CCN(C2CCCCC2)CC1 (centres undefined),Potency,[4],inactive
same,Potency,[2],inactive
same,Potency,[3],inactive
CCS(=O)(=O)N1CC(CC#N)(n2cc(-c3ncnc4[nH]ccc34)cn2)C1,outcome,[1],inactive
same,Potency,[3],16.1 µM (active)
same,Potency,[5],inactive
same,Potency,[6],inactive
same,outcome,[7],inactive
O=c1cc(-c2ccc(O)cc2)oc2cc(O)cc(O)c12,outcome,[8],inactive
same,outcome,[9],inactive
same,outcome,[10],inactive
same,outcome,[11],inactive
same,Potency,[12],inactive
same,Potency,[2],inactive
same,Potency,[3],inactive
CC1(C)CCC2=C(O1)c1ccccc1C(=O)C2=O,outcome,[13],inactive
same,outcome,[14],inactive
same,activity,[15],-19.8%
same,Potency,[16],9.68 µM (active)
same,activity,[17],-22.7%
same,activity,[18],-16.1%
same,Potency,[12],inactive
same,Potency,[2],16.3 µM (active) and inactive
same,Potency,[3],inactive
COc1ccc2c(Oc3ccc(NC(=O)c4c(C)n(CC(C)(C)O)n(-c5ccccc5)c4=O)cc3F)ccnc2c1,activity,[15],-4.14%
same,"activity change, negative = inhibition",[16],-3.46%
same,activity,[17],-7.85%
same,activity,[18],-1.86%
same,Potency,[2],inactive
same,Potency,[3],inactive
same,Potency,[5],inactive
same,Potency,[6],inactive
same,Potency,[19],inactive
same,outcome,[7],inactive
CN1CCN(CCOc2cc(OC3CCOCC3)c3c(Nc4c(Cl)ccc5c4OCO5)ncnc3c2)CC1,activity,[15],-14.1%
same,"activity change, negative = inhibition",[16],-0.0396%
same,activity,[17],-34.6%
same,activity,[18],-10.6%
same,outcome,[1],inactive
same,Potency,[2],inactive
same,Potency,[3],inactive
same,Potency,[5],inactive
same,Potency,[6],inactive
CC[C@]1(O)C[C@@H]2CN(CCc3c([nH]c4ccccc34)[C@@](C(=O)OC)(c3cc4c(cc3OC)N(C)[C@H]3[C@@](O)(C(=O)OC)[C@H](OC(C)=O)[C@]5(CC)C=CCN6CC[C@]43[C@@H]65)C2)C1,activity,[15],7.74%
same,"activity change, negative = inhibition",[16],10.8%
same,activity,[17],-2.58%
same,activity,[18],4.57%
same,Potency,[2],inactive
same,Potency,[3],inactive
same,Potency,[5],inactive
NC(N)=Nc1nc(CSCC/C(N)=N/S(N)(=O)=O)cs1,Potency,[12],inactive
same,Potency,[3],inactive
COc1ccc(-c2cc(=O)c3c(O)cc(O)cc3o2)cc1O,Potency,[2],inactive
CC(=O)c1ccc(S(=O)(=O)NC(=O)NC2CCCCC2)cc1,Potency,[12],inactive
same,Potency,[2],inactive
same,Potency,[3],inactive
CC/C(=C(\c1ccccc1)c1ccc(OCCN(C)C)cc1)c1ccccc1,Potency,[12],14.1 µM (active) and inactive
same,Potency,[2],inactive
same,Potency,[3],inactive
CC(C)(C)c1ccc(C(O)CCCN2CCC(C(O)(c3ccccc3)c3ccccc3)CC2)cc1 (centres undefined),Potency,[12],inactive
same,Potency,[2],inactive
same,Potency,[3],inactive
COc1ccccc1N1CCN(CCCNc2cc(=O)n(C)c(=O)n2C)CC1,Potency,[12],inactive
same,Potency,[2],inactive
same,Potency,[3],inactive
same,Potency,[5],inactive
same,Potency,[6],inactive
same,outcome,[7],inactive
O=c1cc(-c2ccccc2)oc2cc(O)c(O)c(O)c12,Potency,[2],inactive
CN(C)c1cc(NC(=O)CNC(C)(C)C)c(O)c2c1C[C@@H]1C[C@H]3[C@H](N(C)C)C(=O)C(C(N)=O)=C(O)[C@@]3(O)C(=O)C1=C2O,Potency,[2],inactive
CC(=O)O[C@]1(C(C)=O)CC[C@H]2[C@@H]3C=C(Cl)C4=CC(=O)[C@@H]5C[C@@H]5[C@]4(C)[C@H]3CC[C@@]21C,Potency,[12],inactive
same,Potency,[2],inactive
same,Potency,[3],inactive
same,Potency,[5],inactive
same,Potency,[6],inactive
same,outcome,[7],inactive
NCCS,Potency,[12],inactive
same,Potency,[2],inactive
same,Potency,[3],inactive
CCCNC(=O)NS(=O)(=O)c1ccc(Cl)cc1,Potency,[12],inactive
same,Potency,[2],inactive
same,Potency,[3],inactive
same,Potency,[5],inactive
same,Potency,[6],inactive
same,outcome,[7],inactive
CN(C)CCC(c1ccccc1)c1ccccn1 (centres undefined),Potency,[12],inactive
same,Potency,[2],inactive
same,Potency,[3],inactive
same,Potency,[5],inactive
same,outcome,[7],inactive
CCN(CC)CCNC(=O)c1ccc(N)cc1,Potency,[12],inactive
same,Potency,[2],inactive
same,Potency,[3],inactive
same,Potency,[5],inactive
same,Potency,[6],inactive
same,Potency,[19],inactive
same,outcome,[7],inactive
O=C(NOCC(O)CO)c1cc(Br)c(F)c(F)c1Nc1ccc(I)cc1F (centres undefined),Potency,[2],inactive
O=C(O)CCc1nc(-c2ccccc2)c(-c2ccccc2)o1,Potency,[12],inactive
same,Potency,[2],inactive
same,Potency,[3],inactive
same,Potency,[5],inactive
same,Potency,[6],inactive
same,outcome,[7],inactive
CCN(CC)CCOC(=O)c1ccc(N)cc1,Potency,[12],inactive
same,Potency,[2],inactive
same,Potency,[3],inactive
CCn1cc(C(=O)O)c(=O)c2ccc(C)nc21,Potency,[12],inactive
same,Potency,[2],inactive
same,Potency,[3],inactive
N[C@@]1(C(=O)O)CS(=O)(=O)[C@H]2[C@H](C(=O)O)[C@H]21,Potency,[2],inactive
O=C(NCCN1CCOCC1)c1ccc(Cl)cc1,Potency,[12],inactive
same,Potency,[2],inactive
same,Potency,[3],inactive
O=C(O)c1c(Cl)c(Cl)c(Cl)c(Cl)c1-c1c2cc(I)c(=O)c(I)c-2oc2c(I)c(O)c(I)cc12,Potency,[2],inactive
O=C1C[C@@H](c2ccc(O)cc2)Oc2cc(O)cc(O)c21,Potency,[2],inactive
CC(C)NCC(O)COc1cccc2[nH]ccc12 (centres undefined),Potency,[12],inactive
same,Potency,[2],inactive
same,Potency,[3],inactive
same,Potency,[5],inactive
same,Potency,[6],inactive
same,Potency,[19],inactive
same,outcome,[7],inactive
CCCCCCCCCCCC1=C(O)C(=O)C=C(O)C1=O,Potency,[2],inactive
CCN1CCC[C@H]1CNC(=O)c1cc(S(N)(=O)=O)ccc1OC,Potency,[12],inactive
same,Potency,[2],inactive
same,Potency,[3],inactive
same,Potency,[5],inactive
same,Potency,[6],inactive
same,outcome,[7],inactive
CC[C@@]1(O)C[C@H](O[C@H]2C[C@H](N(C)C)[C@H](O[C@H]3C[C@H](O)[C@H](O[C@H]4CCC(=O)[C@H](C)O4)[C@H](C)O3)[C@H](C)O2)c2c(cc3c(c2O)C(=O)c2c(O)cccc2C3=O)[C@@H]1C(=O)OC,Potency,[2],inactive
